Structures are written as SMILES. Records with an inconclusive call do not appear. Activity calls are given as the source filed them. Rule for the calls: active = hit-call score of the fitted dose curve at least 0.9, where 1 is the maximum; inconclusive = response in the unintended direction; inactive = score below 0.9.

In PubChem BioAssay (EPA / NIEHS) one finds outcome and AC50 data, which are given here for twelve compounds.

The nature of test [1]: TOX21_p53_BLA_p2_viability: Viability Assessment in the Tox21 HCT-116 p53 Agonism Beta-lactamase Assay, Phase 2 (AID 2283591).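 Note: actives lower the ATP signal meaning cytotoxicity.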 An outline of the steps: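 Cytotoxicity readout: CellTiter-Glo ATP luminescence, 30 min at room temperature, after the beta-lactamase read. Cells were HCT116 exposed 16 h at 37C to compounds pin-transferred at 217-fold dilution from DMSO stocks.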

Test [2] in a line: TOX21_p53_BLA_p3_viability: Viability Assessment in the Tox21 HCT-116 p53 Agonism Beta-lactamase Assay, Phase 3 (AID 2283593).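 Note: cells exposed to compound for 16 h before reading.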 An outline of the steps:
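Cellular ATP was quantified by CellTiter-Glo luminescence, read after 30 min at room temperature. Beforehand, HCT116 cells (4000/well) received compound 5 h post-seeding, 217-fold diluted from DMSO, then incubated 16 h at 37C.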

The target in test [3] is Cellular tumor antigen p53 (Homo sapiens) (UniProt P04637). Kind of test: TOX21_p53_BLA_p3_ratio: Tox21 HCT-116 p53 Agonism Beta-lactamase Assay, Ratio, Phase 3 (AID 2283596). The gist of the method:
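Cells were seeded at 4000/well, rested 5 h at 37C, then dosed with DMSO compound solutions (217-fold dilution) for 16 h. CCF4-AM substrate was loaded for 2 h at room temperature, and the 460/530 nm emission ratio was fitted for gain of signal versus DMSO.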

The nature of test [4]: TOX21_p53_BLA_p4_viability: Viability Assessment in the Tox21 HCT-116 p53 Agonism Beta-lactamase Assay, Phase 4 (AID 2283597).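 Note: hits lower the luminescence signal meaning cytotoxicity.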 An outline of the steps:
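Readout: ATP luminescence (CellTiter-Glo), measured 30 min after reagent addition at RT. The reagent followed a 2 h CCF4-AM incubation, and the cells had been exposed to compound for 16 h at 37C.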

The target in test [5] is Cellular tumor antigen p53 (Homo sapiens) (UniProt P04637). As to the kind of experiment: TOX21_p53_BLA_p5_ratio: Tox21 HCT-116 p53 Agonism Beta-lactamase Assay, Ratio, Phase 5 (AID 2283599). The gist of the method:
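Beta-lactamase reporter ratio (blue 460 nm over green 530 nm, 405 nm excitation) after 2 h CCF4-AM loading, in HCT-116 cells exposed 16 h at 37 C to compounds pinned at 217-fold dilution. Increases relative to DMSO baseline scored.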

Test [6] in a line: TOX21_p53_BLA_p5_viability: Viability Assessment in the Tox21 HCT-116 p53 Agonism Beta-lactamase Assay, Phase 5 (AID 2283600). The gist of the method:
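Workflow: seed 4000 cells per well, wait 5 h, add compounds (DMSO, 217-fold dilution), incubate 16 h, load CCF4-AM 2 h, add CellTiter-Glo, read luminescence after 30 min.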

The target of test [7] is Cellular tumor antigen p53 (Homo sapiens) (UniProt P04637). Kind of test: TOX21_p53_BLA_p4_ratio: Tox21 HCT-116 p53 Agonism Beta-lactamase Assay, Ratio, Phase 4 (AID 2283601). An outline of the steps: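 Signal is the blue/green (460nm/530nm) ratio of cleaved versus uncleaved CCF4-AM substrate, read after 2 h substrate loading. Cells were HCT116 carrying the p53-responsive beta-lactamase reporter, dosed 16 h at 37C, 5% CO2; CellTiter-Glo measured in parallel.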

For test [8], the target named is Thyroid hormone receptor alpha (Rattus norvegicus) + Thyroid hormone receptor beta (Rattus norvegicus) (UniProt P18113+P63059). As to the kind of experiment: TOX21_TR_LUC_GH3_Antagonist_Followup: Tox21 GH3 Thyroid Hormone Receptor Antagonism Luciferase Follow-Up Assay (AID 2283942). The gist of the method:
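Loss of T3-driven (1.0 nM final) reporter activity in GH3 cells was read by ONE-Glo luminescence after 24 h incubation at 37C; 15-point compound series spanned 92 uM to 5nM final, 1,500 cells/well.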

Test [9] has as its target THRA (gene 7067) (UniProt P10827). As to the kind of experiment: TOX21_TRA_COA_Antagonist_Followup_ratio: Tox21 Thyroid Hormone Receptor alpha Antagonism through Coactivator Recruitment Follow-Up Assay, Ratio (AID 2283953). An outline of the steps:
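We measured antagonism of T3-type coactivator recruitment using a TR-FRET ratio (emission 520 and 495 nm) between a Tb-labelled anti-GST antibody on TRα LBD (2.5 nM) and SRC-2 peptide (200 nM). Activity was scaled between DMSO and T3 wells.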

For test [10], the target named is THRB (gene 7068) (UniProt P10828). As to the kind of experiment: TOX21_TRB_BLA_Antagonist_Followup_ratio: Tox21 Thyroid Hormone Receptor beta Antagonism Beta-lactamase (BLA) Follow-Up Assay, Ratio (AID 2283958). An outline of the steps:
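Using charcoal-stripped 2% FBS medium, human TRβ-LBD/GAL4 reporter HEK293T cells received test compounds for 18 h. The endpoint is the cleaved-to-uncleaved substrate ratio (460/530 nm).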

Test [11] in a line: TOX21_TRB_BLA_Antagonist_Followup_viability: Viability Assessment in the Tox21 Thyroid Hormone Receptor beta Antagonism Beta-lactamase (BLA) Follow-Up Assay (AID 2283961). The gist of the method: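 TRβ-bla HEK293T (human TRβ LBD fused to GAL4 DBD), 3,000 cells/well, 2% charcoal-stripped FBS, phenol red-free medium; 18 h compound exposure, 37C; CellTiter-Glo 30 min RT; luminescence, loss-of-signal readout.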

The target of test [12] is Retinoic acid receptor RXR-alpha (Homo sapiens) (UniProt P19793). Kind of test: TOX21_TR_RXR_BLA_Antagonist_Followup_ratio: Tox21 Thyroid Hormone Receptor beta Retinoid X Receptor alpha (RXRa) Antagonism Beta-lactamase (BLA) Follow-Up Assay, Ratio (AID 2283972). An outline of the steps: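 HEK293T RXRa-bla, 2% charcoal-stripped FBS medium, 16 h compound exposure at 37C, qHTS 11 conc x3. CCF4 FRET ratio ch2/ch1 (460:530), DMSO = baseline, loss-of-signal fit.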

The nature of test [13]: TOX21_TR_RXR_BLA_Antagonist_Followup_viability: Viability Assessment in the Tox21 Thyroid Hormone Receptor beta Retinoid X Receptor alpha (RXRa) Antagonism Beta-lactamase (BLA) Follow-Up Assay (AID 2283979). The gist of the method: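 Follow-up compounds (11 concentrations, triplicate) were incubated 16 h at 37C/5% CO2 with HEK293T RXRa-bla cells seeded at 2,500/well in charcoal-stripped-serum medium. ATP content by CellTiter-Glo luminescence gave viability; curves fitted in both directions against DMSO.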

Sequence of Cellular tumor antigen p53 (Homo sapiens) (P04637 whole entry, looked up): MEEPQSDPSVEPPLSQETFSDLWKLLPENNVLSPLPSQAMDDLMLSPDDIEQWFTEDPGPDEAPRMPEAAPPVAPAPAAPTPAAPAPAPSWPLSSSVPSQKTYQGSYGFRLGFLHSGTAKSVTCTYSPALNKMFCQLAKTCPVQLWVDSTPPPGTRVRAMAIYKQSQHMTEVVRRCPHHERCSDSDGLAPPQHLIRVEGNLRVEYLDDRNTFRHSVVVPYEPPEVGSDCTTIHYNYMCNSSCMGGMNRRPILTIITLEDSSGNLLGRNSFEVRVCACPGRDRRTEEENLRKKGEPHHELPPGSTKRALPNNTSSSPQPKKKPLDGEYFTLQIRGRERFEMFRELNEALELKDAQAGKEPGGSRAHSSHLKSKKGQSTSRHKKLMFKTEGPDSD
Sequence of THRB (gene 7068) (P10828 whole entry, looked up, the tested form may be a part): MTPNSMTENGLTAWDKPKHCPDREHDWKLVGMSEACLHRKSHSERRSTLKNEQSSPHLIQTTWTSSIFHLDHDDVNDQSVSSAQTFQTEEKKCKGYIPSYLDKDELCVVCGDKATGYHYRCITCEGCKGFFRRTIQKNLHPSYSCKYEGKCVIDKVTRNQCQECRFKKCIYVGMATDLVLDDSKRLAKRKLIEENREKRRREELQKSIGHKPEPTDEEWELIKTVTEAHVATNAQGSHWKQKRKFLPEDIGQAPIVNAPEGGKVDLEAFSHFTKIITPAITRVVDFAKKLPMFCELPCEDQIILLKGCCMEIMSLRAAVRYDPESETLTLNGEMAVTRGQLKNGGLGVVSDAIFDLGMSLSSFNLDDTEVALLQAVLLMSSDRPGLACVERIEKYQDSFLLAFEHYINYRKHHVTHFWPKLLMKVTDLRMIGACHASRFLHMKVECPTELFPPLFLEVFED
Sequence of THRA (gene 7067) (P10827 whole entry, looked up, the tested form may be a part): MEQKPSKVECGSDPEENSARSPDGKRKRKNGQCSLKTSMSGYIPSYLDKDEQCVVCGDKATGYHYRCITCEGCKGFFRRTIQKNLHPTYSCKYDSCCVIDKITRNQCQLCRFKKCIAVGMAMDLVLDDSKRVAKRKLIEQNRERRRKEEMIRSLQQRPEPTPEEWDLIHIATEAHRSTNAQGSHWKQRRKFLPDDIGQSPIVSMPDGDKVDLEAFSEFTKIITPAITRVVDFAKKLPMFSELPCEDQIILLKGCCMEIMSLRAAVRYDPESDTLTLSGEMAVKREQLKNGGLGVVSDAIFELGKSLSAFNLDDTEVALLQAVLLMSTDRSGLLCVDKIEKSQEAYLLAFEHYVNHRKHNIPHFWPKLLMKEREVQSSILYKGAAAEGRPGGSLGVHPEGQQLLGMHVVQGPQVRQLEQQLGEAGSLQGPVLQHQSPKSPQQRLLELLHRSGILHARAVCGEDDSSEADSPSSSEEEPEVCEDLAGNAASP
Sequence of Retinoic acid receptor RXR-alpha (Homo sapiens) (P19793 whole entry, looked up): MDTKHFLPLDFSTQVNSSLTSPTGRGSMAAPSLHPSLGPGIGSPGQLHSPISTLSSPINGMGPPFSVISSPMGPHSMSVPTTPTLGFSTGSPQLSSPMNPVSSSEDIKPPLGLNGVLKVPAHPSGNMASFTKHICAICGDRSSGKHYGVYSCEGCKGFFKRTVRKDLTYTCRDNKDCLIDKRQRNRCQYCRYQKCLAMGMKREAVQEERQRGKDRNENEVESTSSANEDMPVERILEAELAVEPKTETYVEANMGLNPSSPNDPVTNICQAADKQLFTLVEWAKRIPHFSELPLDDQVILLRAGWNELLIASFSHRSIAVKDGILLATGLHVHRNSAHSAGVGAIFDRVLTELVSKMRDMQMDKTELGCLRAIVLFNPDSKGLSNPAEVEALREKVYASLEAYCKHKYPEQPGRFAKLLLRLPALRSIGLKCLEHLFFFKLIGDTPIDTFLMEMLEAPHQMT

In the case of `CC1CCCNC1` (stereo not given), the compound was called inactive in test [1], in test [2], in test [3], in test [4], in test [5] and in test [6]. For the same compound, the result in test [7] was inactive.
As to `O=C(/C=C/c1cccc(F)c1)NC1CC1`, the compound was classed as inactive in test [1], in [2], in test [3], in [4], in [5] and in [6]. Besides, in test [7], the result was inactive.
In the case of `Cc1cc(Nc2ccccc2C(=O)O)ccc1Cl`, the result in test [1], in [2], in test [3], in test [6], in test [8] and in test [9] was inactive. The compound was called inactive in test [11], in test [12] and in test [13]. The AC50 in test [4] is 31.9 µM (active); in [5], 17.4 µM (active); in test [7] it was 23 µM (active); in test [10] it was 51.5 µM (active).
On to `CCN(O)CC`, for which the result in test [1], in [2], in test [3], in test [4], in test [5] and in test [6] was inactive. In addition, in test [7], the result was inactive.
As for `CCc1ncnc2cc(OC)c(OC)cc12`, the result in [1], in test [2], in [3], in test [4], in test [5] and in test [6] was inactive. Besides, the result in test [7] was inactive.
As to `CC(CCl)OC(C)CCl` (stereo not given), the compound was classed as inactive in test [1], in [2], in test [3], in test [4], in test [5] and in test [7].
`CCCC(=O)CC`: the compound was classed as inactive in test [1], in test [2], in test [3], in test [4], in test [6] and in test [7].
For the compound `CC1(C)S[C@@H]2[C@H](N3C(=O)C(c4ccccc4)NC3(C)C)C(=O)N2[C@H]1C(=O)O` (stereo not given in full), the compound was classed as inactive in test [1], in test [2], in [3], in [4] and in [6].
For `CC(C)(C)NCC(O)COc1ccc(NC(=O)NC2CCCCC2)cc1` (stereo not given), the outcome in test [1], in test [2], in [3], in [4] and in [6] was inactive.
`CO[C@@H]1[C@@H](O[C@@H]2O[C@H](C)[C@@H](O[C@H]3C[C@@](C)(O)[C@@H](O)[C@H](C)O3)[C@H](N(C)C)[C@H]2O)[C@@H](CC=O)C[C@@H](C)[C@@H](O[C@@H]2CC[C@H](N(C)C)[C@@H](C)O2)/C=C/C=C/C[C@@H](C)OC(=O)C[C@H]1OC(C)=O`: the compound was called inactive in test [1], in test [2], in test [3], in test [4], in test [5] and in test [7].
`CCOC(=O)Cc1ccc(-c2ccccc2)cc1`: the outcome in test [1], in test [2], in test [3], in test [4] and in test [6] was inactive.
As for `CC(=O)O[C@H]1C[C@@H]2CC[C@@H]3[C@H](CC[C@@]4(C)[C@H]3C[C@H]([N+]3(C)CCCCC3)[C@@H]4OC(C)=O)[C@@]2(C)C[C@@H]1[N+]1(C)CCCCC1`, the result in test [1], in test [2], in [3], in test [4], in test [5] and in test [7] was inactive.
